Here are results for seven molecules from PubChem BioAssay (NCI).

Each structure is given as a SMILES string. About 83,000 compounds went through this panel and 20% of them were active in at least one assay; those are over-represented in the sample as a whole.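 Activity criterion: percent growth below 10, measured after cells in 96-well plates were exposed to a single compound concentration for 48 hours.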 A number with no mark means an inactive call. Active and inactive are the calls of the source.

Holding throughout (assay): NCI-60 one-dose screen, 48 h (100 = growth as untreated, 0 = no growth, -100 = all killed)
What all share (conditions): 10 µM unless noted

Experiment [1] has as its system SK-MEL-2 melanoma.
In experiment [2] the test system is EKVX NSCLC.
Experiment [3] concerns SN12C renal.
Experiment [4] has as its system UO-31 renal.
Experiment [5] has as its system TK-10 renal.
Experiment [6] relates to ACHN renal.
Experiment [7] has as its system CAKI-1 renal.
In experiment [8] the test system is A498 renal.
Experiment [9] deals with CCRF-CEM leukemia.
For experiment [10], the system named is MOLT-4 leukemia.
Experiment [11] concerns SR leukemia.
The subject of experiment [12] is RPMI-8226 leukemia.
In experiment [13] the test system is OVCAR-8 ovarian.
Experiment [14] deals with OVCAR-5 ovarian.
In experiment [15] the test system is OVCAR-4 ovarian.
Experiment [16] concerns SK-OV-3 ovarian.
The test system of experiment [17] is IGROV1 ovarian.
For experiment [18], the system named is OVCAR-3 ovarian.
For experiment [19], the system named is HS 578T breast.
Experiment [20] concerns NCI/ADR-RES ovarian.

Consider `COc1ccc(-c2cc(Nc3ccnc(N4CCOCC4)n3)on2)cc1`, for which the growth in experiment [1] is 42%; in [2], 50.9%; in experiment [3], 47.2%; in experiment [4], 51.9%; in experiment [5], 69.1%; in experiment [6], 44.9%. Also, the growth was 51.8% in [7]; -0.776% (active) in [8]; 17.2% in experiment [9]; 21.2% in experiment [10]; 31.1% in experiment [11]; 25.2% in experiment [12]. Moreover, the growth is 37.2% in [13]; 46.6% in experiment [14]; 62.1% in experiment [15]; 43.2% in [16]; 43.1% in experiment [17]; -17.6% (active) in [18]. In addition, the results for the growth in experiment [19] and in experiment [20] were 18.7% and 10.8%, respectively.

Take `C=C1c2nc3ccccc3n2C=C(c2ccc(OC)cc2)N1Cc1ccccc1`: the growth is 57.7% in experiment [1]; 62.6% in experiment [2]; 98.7% in experiment [3]; 54.6% in experiment [4]; 118% in [5]; 96.2% in experiment [6]. Also, the growth in experiment [7] was 101%; in experiment [8] it was 69.7%; in [9] it was 78.9%; in experiment [10], 71.5%; in [11], 47.3%; in experiment [12], 39.4%. For the same molecule, the growth in experiment [13] was 88.3%; in experiment [14] it was 101%; in [15], 80.1%; in [16] it was 107%; in experiment [17], 96.7%; in [18], 85.4%. Moreover, the figures for the growth in experiment [19] and in [20] were 116% and 77.4%, respectively.

On to `CC(=O)Nc1ccc(S(=O)(=O)Nc2cccc(-c3nc(-c4ccc(NC(=O)c5cccnc5)cc4Cl)no3)c2)cc1`, for which the growth in [1] was 35.9%; in experiment [2], 54.3%; in experiment [3], 41.3%; in [4], 82.9%; in experiment [5], 69.9%; in experiment [6], 81.2%. In addition, the growth in [7] was 90.6%; in experiment [8] it was 36.9%; in [9] it was 23.3%; in experiment [10], 25.8%; in experiment [11], 19%; in [12] it was 43.8%. The growth is 38.8% in experiment [13]; 84.7% in [14]; 53% in experiment [15]; 20.9% in [16]; 54.7% in experiment [17]; 20.7% in experiment [18]. Also, the growth in experiment [19] was 24.5%; in experiment [20], 94.7%.

Take `CCC([N+](=O)[O-])S(=O)(=O)c1ccc(C)cc1` (stereo not given): the growth is 107% in experiment [1]; 110% in experiment [2]; 95.3% in [3]; 82% in experiment [4]; 102% in experiment [5]; 104% in experiment [6]. For the same molecule, the growth in [7] is 80%; in experiment [8], 103%; in experiment [9], 99%; in experiment [10], 117%; in [11], 113%; in experiment [12], 106%. The growth in experiment [13] is 95.3%; in experiment [14] it was 88.2%; in experiment [15], 93.6%; in [16] it was 108%; in experiment [17], 103%; in [18] it was 150%. Moreover, the figures for the growth in [19] and in experiment [20] were 129% and 92.3%, respectively.

As to `O=C1/C(=C(/c2ccccc2)N2CCOCC2)Cc2ccccc21`, the growth was 90.4% in experiment [1]; 38% in [2]; -42.6% (active) in experiment [3]; -47.8% (active) in experiment [4]; -16.7% (active) in [5]; -39.6% (active) in [6]. The growth in experiment [7] was -43.5% (active); in experiment [8], 51.4%; in [9] it was 22.6%; in experiment [10], 22.7%; in [11], 26.6%; in experiment [12] it was 16.5%. Also, the growth in experiment [13] is 20.4%; in experiment [14], 34.4%; in experiment [15], 31.7%; in [16], 93.6%; in [17], 14%; in experiment [18], -60.7% (active). For the same molecule, the growth in experiment [19] is 5.18% (active); in experiment [20], -33.1% (active).

Turning to `CN1CCN(CCCOc2cccc3nc(Nc4cc(Cl)cc(Cl)c4)ccc23)CC1`, the growth was 86.9% in [1]; 26.6% in experiment [2]; 36.1% in experiment [3]; -15.8% (active) in [4]; 71.9% in [5]; -5.36% (active) in experiment [6]. Moreover, the growth in experiment [7] was 30.7%; in experiment [8] it was 23.8%; in [9] it was -40.7% (active); in experiment [10], -47.7% (active); in [11], -30.2% (active); in experiment [12] it was -14.8% (active). For the same molecule, the growth was 51.4% in experiment [13]; 3.71% (active) in [14]; 42.7% in experiment [15]; 90.2% in [16]; 42.8% in experiment [17]; 26.3% in experiment [18]. In addition, the growth in [19] was 37.5%; in experiment [20], 6.46% (active).

Turning to `COc1cc2c(cc1-c1c(C)noc1C)ncc1nc(-c3ccccn3)n([C@H](C)COC(F)F)c12`, the growth in [1] is 76.3%; in [2] it was 59%; in [3] it was 62.8%; in experiment [4] it was 18.8%; in experiment [5], 33%; in [6], 40.1%. The growth in experiment [7] is 34.2%; in experiment [8], -12.2% (active); in [9] it was 41%; in experiment [10], 44.4%; in [11] it was 27.8%; in experiment [12], 8.62% (active). Besides, the growth in experiment [13] was 35.1%; in experiment [14], 76.6%; in experiment [15], 52.6%; in [16], 9.97% (active); in experiment [17], 52.6%; in experiment [18] it was 47.4%. Further, the figures for the growth in [19] and in experiment [20] were 3.88% (active) and 33.6%, respectively.
